# Only a selection was taken, and hits are over-represented in it overall.
# RE007 growth inh: less growth of the S. pombe RE007 Vpr strain | S. pombe RE007 Vpr strain, BacTiter-Glo ATP luminescence, 24 h | AID 651644 | Potency, µM (top dose mostly 92.2 µM), most hits filed as inhibitors | 360,000 compounds, 0.21% hits; active = well fitted falling curve with a large enough effect; inconclusive = small, poorly fitted or top-dose-only effect; inactive = no such curve, though single readings can be large or run the other way; note: nearly all actives have a fitted effect of over 50% in size
#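 Fission yeast strain RE007, carrying one chromosomally integrated HIV-1 vpr copy, was seeded at OD 0.01 in PMG+AL medium with 23 nL pinned compound. After 24 h at 30 °C and 99% humidity, viability was read by BacTiter-Glo luminescence.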
# LmPK inh: blocks Leishmania mexicana pyruvate kinase activity; AID 1721; purified LmPK, Kinase-Glo ATP luminescence, 1 h; Q27686; Potency, µM (series often up to 57.5 µM), hits mostly inhibitors; 290,000 compounds, 0.37% hits
#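 Pyruvate kinase activity monitored as ATP production (luciferase luminescence). Conditions: 0.1 nM enzyme, 0.5 mM PEP, 0.1 mM ADP, 1 h, RT; normalized against uninhibited and no-enzyme wells.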
# TbPYK inhibitor: inhibitors of Trypanosoma brucei pyruvate kinase | AID 624173 | TbPYK enzyme, Kinase-Glo Plus ATP luminescence, 45 min | 410,000 compounds, 0.12% hits | Potency, µM (doses to about 76.8 µM), most hits filed as inhibitors; note: nearly all actives have a fitted effect of over 50% in size
#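 Assay buffer: 50 mM TEA pH 7.2, 100 mM KCl, 10 mM MgCl2, 0.05% BSA, 0.01% Tween-20. Pyruvate kinase from T. brucei plus substrate met compound, then ADP (130 uM final). Luminescence was read post 45 min RT.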
# Shiga toxin inh: Shiga toxin inhibition. Vero cells, Shiga toxin protein synthesis inhibition reporter. inhibition, % at 38.7 µM. 290,000 compounds, 9.2% hits; in the data active = inhibition mostly above about 28%, no sharp cut-off; inactive = mostly below about 43%
# Giardia FBPA inh: blocks Giardia fructose-bisphosphate aldolase activity | A8B2U2 | purified Giardia FBPA | Potency, µM (titrated, usually from 59.6 µM), hits mostly inhibitors | 290,000 compounds, 0.71% hits; note: nearly all actives have a fitted effect of over 55% in size
# Target sequence (A8B2U2 whole entry, looked up): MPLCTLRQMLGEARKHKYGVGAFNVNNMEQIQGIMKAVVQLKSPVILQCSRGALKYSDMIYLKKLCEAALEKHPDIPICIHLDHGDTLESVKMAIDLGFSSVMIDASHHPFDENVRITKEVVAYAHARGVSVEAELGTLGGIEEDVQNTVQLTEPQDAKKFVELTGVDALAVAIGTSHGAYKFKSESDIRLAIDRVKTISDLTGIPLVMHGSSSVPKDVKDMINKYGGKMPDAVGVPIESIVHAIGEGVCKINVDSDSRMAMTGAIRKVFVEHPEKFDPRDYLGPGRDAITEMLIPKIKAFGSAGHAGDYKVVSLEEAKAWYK
#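 40 nM FBPA preincubated 10 min at RT with compound (up to 57.5 uM final), then substrate plus GAPDH/TPI/NAD/arsenate coupling and diaphorase/resazurin added. Fluorescence read after 20 min at RT, 525/598 nm.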
# Cycloheximide cs: counter-screen for Shiga toxin inhibitors: cycloheximide protein synthesis inhibition. cell reporter, cycloheximide protein synthesis inhibition counterscreen. max response, %. 300,000 compounds, 12% hits; in the data active = max response mostly above about 13%, no sharp cut-off; inactive = mostly below about 14%; note: read at 38.3 µM for the half of the compounds with a filed dose
# A number is an active result; – = inactive; ? = inconclusive; · = no result shown. Unless noted, calls come from the whole dose curve; as a rule, active = well fitted curve in the direction sought with a large enough effect; inconclusive = small, poorly fitted or top-dose-only effect, or another doubt; inactive = no such curve, though single readings can be large; an effect the other way counts as inactive or inconclusive.
SMILES,RE007 growth inh,LmPK inh,TbPYK inhibitor,Shiga toxin inh,Giardia FBPA inh,Cycloheximide cs
NC(=S)Nc1cccc(-c2n[nH]c(=S)o2)c1,–,–,–,–,?,–
CCOc1ccccc1NC(=O)Cc1noc2ccc(C)cc12,·,·,–,·,·,·
NC(=O)c1ccccc1NC(=O)c1ccccc1Cl,–,–,–,–,–,–
Oc1ccc(Nc2ncnc3ccccc23)cc1,–,–,–,–,–,–
Cc1cc(C)nc(NCc2ccc(Cl)cc2)n1,–,–,–,–,–,–
O=C(NC(=S)Nc1ccc(CN2CCCCC2)cc1)c1cc2ccccc2o1,–,–,–,–,–,14
O=[N+]([O-])c1ccc2c(c1)N([O-])C1(CCCCC1)[N+]2=O,–,–,?,–,7.92µM,–
O=C(NCc1ccccc1)C(c1cccnc1)N(C(=O)c1csnn1)c1ccccc1 (configuration not stated),–,–,–,–,–,–
O=c1cc(-c2ccccc2)oc2cc(O)c(O)c(O)c12,–,·,?,·,10µM,·
Cc1ccc(NC(=O)CNC(=O)c2ccco2)cc1,–,–,–,48,–,33
Cn1cnnc1SCC(=O)Nc1ccc2nc(SCc3ccccc3F)sc2c1,–,–,–,165,–,50
CC(C)c1cc2c(c(O)c1O)[C@@]13CCCC(C)(C)C1CC2OC3=O (some centres not stated),–,16µM,?,–,5µM,–
Cc1ccc(-c2nnc(-c3ccc4ccccc4c3)o2)cc1,–,·,–,·,·,·
O=C(NC(=S)NCc1ccco1)c1ccccc1,–,–,–,–,–,–
Cc1ccc(NC(=O)N(C)c2ccccc2)cc1,–,–,–,48,–,17
Cc1c(C)n(CCc2ccccc2)c2ncnc(NN)c12,–,–,–,–,–,16
COc1ccc(OC)c(NC(=O)CN2C(=O)COc3ccc(S(=O)(=O)NC4CCCC4)cc32)c1,·,·,–,·,·,·
Cc1nc(N2CCN(c3ccccc3)CC2)nc2c1C(=O)CCC2,–,–,–,–,–,–
O=C(CNCc1ccco1)Nc1ccc(Oc2ccccc2)cc1,–,–,–,–,?,–
NNS(=O)(=O)c1ccc(Sc2ccccn2)c([N+](=O)[O-])c1,–,–,–,–,–,15
CCN(CC)C(=O)c1ccc(C(=O)c2ccccc2)cc1,–,–,–,–,–,32
CNS(=O)(=O)c1cccc(C(=O)OCC(=O)c2cc(C)n(-c3ccc4c(c3)OCO4)c2C)c1,–,–,–,–,–,36.1
Cc1ccc(N(C(=O)Nc2ccccc2)C2=NCCC2)cc1,–,–,–,–,–,17
Cc1cc(N2CCOCC2)ccc1/C=C1\C(=O)NC(=O)N(c2ccccc2)C1=O,–,–,?,–,–,–
COCc1nc2sc3c(c2c(=O)[nH]1)CCCC3,?,–,–,–,–,17
SMILES,RE007 growth inh,LmPK inh,TbPYK inhibitor,Shiga toxin inh,Giardia FBPA inh,Cycloheximide cs
CC(C)(C)c1nnc(N/N=C/c2ccccc2)n(N)c1=O,·,–,–,–,–,11
COc1ccc(C(=O)c2oc3ccc(OC)cc3c2NC(C)=O)cc1,–,–,–,–,–,–
N#Cc1ccccc1CCN1C(=O)c2ccccc2C1=O,–,–,–,·,–,40.6
Cc1ccc(C(=O)Nc2ccc3c(c2)CCC3)o1,?,?,–,99,–,63
CSc1ncnc2ncn(C)c12,–,·,–,·,·,·
Cc1cc(=O)n(-c2ccc3ccccc3n2)[nH]1,–,–,–,50.8,–,47.1
Cc1cc(Cl)ccc1NC(=O)C1CCN(c2nnc(-n3c(C)ccc3C)s2)CC1,·,·,–,·,·,·
Cc1ccc(C(=O)NC(=S)N2CCCC2)cc1,–,–,–,–,·,–
CN(CCc1ccccc1)C(=O)c1ccc(NC(=O)Cc2ccc(NC(=O)C3CCN(C(=O)c4ccccc4)CC3)cc2)cc1,–,·,–,·,·,·
COc1cc2cc(C(=O)NCCc3ccccc3)[nH]c2cc1OC,–,–,–,–,–,–
CC(C)OCCCn1c(-c2ccc(Br)cc2)c[nH]c1=S,–,13µM,?,–,–,–
CC(C)C(NC(N)=O)C(=O)NC1CCCCC1 (configuration not stated),·,–,·,–,–,–
CN(C)c1ccc(NC(=O)CSC2=Nc3ccccc3C3=NC(CC(=O)NCc4ccccc4)C(=O)N23)cc1 (configuration not stated),·,·,–,·,·,·
CCOc1ccc(C(=O)Nc2ccc(C(=O)OCc3cc(=O)n4c(C)csc4n3)cc2)cc1,·,·,–,·,·,·
COc1ccc([C@H]2N[C@]3(CCCN(Cc4ccccc4)C3=O)[C@H]3C(=O)N(Cc4ccccc4)C(=O)[C@@H]23)cc1,–,·,–,·,·,·
Cc1ccc(NC(=O)CSc2ncccn2)c([N+](=O)[O-])c1,–,–,–,82,–,28
NC1=Nc2ccccc2Oc2ccccc21,–,–,–,–,–,–
O=C(O/N=C1/CCSc2ccccc21)c1ccccc1,?,?,–,40,–,39
Cc1ccc(C(=O)NC(=S)N2CCN(C)CC2)cc1,–,–,–,88,–,21

# Screening data as filed in PubChem BioAssay.
